Bioassay records from PubChem.
An excerpt weighted towards active compounds, which were near 1.2% of everything screened.
Bcl-xL primary: blocks human Bcl-xL binding to Bim BH3 peptide; GST-Bcl-xL / FITC-Bim BH3 peptide fluorescence polarization; inhibition, % at 10.9 µM; 0.7% of 320,000 active; AID 2129;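 active means inhibition above the mean of all tested compounds plus 3 SD, cutoff set per campaign, cut at about 30% in these data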;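 further: inhibitors lower millipolarization by displacing the labeled peptide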
cardiac RTF act: increases calcium sensitivity of human cardiac regulated thin filaments; P19429+P45379; IANBD-labeled TnC RTF fluorescence at EC20 calcium; 0% EC20 calcium, 100% full calcium; activation, % at 7.2 µM; 0.24% of 340,000 active;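 active means activation above the mean over all tested compounds plus 3 SD, cut at about 30% in these data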;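 further: rise in fluorescence read as greater calcium sensitivity of cardiac thin filaments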
RTF Ca sens inh: cardiac RTF calcium desensitization; 0.12% of 340,000 active; inhibition, % at 7.15 µM; P19429+P45379; AID 493244; IANBD-labeled cardiac RTF, Ca2+ fluorescence;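 active means inhibition above the mean inhibition of all tested compounds plus 3 SD, cut at about 17% in these data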;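 further: assay run at fixed EC70 calcium of 1.6 mM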
GLD-1 RNA inh: GLD-1-TGE RNA interaction inhibition (C. elegans); Q17339; purified GLD-1 + fluorescein TGE RNA, fluorescence polarization; inhibition, % at 5.96 µM; 0.44% of 320,000 active; AID 2280;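 active means percent inhibition above a per-plate cutoff, the plate mean of test compounds plus 3 SD, cut at about 30% in these data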
Target sequence (Q17339 whole entry, looked up): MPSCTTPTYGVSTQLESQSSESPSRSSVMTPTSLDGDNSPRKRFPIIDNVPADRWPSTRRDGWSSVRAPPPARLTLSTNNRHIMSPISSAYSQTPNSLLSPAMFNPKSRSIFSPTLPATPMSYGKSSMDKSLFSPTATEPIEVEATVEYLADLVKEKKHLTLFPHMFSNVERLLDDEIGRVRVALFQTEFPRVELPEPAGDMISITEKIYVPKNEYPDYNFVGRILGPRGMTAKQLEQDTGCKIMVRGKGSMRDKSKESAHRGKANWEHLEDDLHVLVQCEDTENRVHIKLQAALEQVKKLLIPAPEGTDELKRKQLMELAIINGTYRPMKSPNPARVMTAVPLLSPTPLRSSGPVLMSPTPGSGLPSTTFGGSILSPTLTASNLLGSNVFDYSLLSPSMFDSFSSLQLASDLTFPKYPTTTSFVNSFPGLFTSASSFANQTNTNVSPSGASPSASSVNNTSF
eLon inh: E. coli protease La inhibition; P0A9M0; purified E. coli Lon protease, fluorescence polarization; inhibition, % at 7.94 µM; 0.42% of 360,000 active; AID 602123; in the data active means inhibition above about 13%, passing the limit was not always enough
Each line names hits and unclear results; the compound was inactive in the other large screens.

CCOC(=O)[C@@]1(C#N)[C@@H]2C=CC(C(N)=O)=CN2[C@@H](C(N)=O)[C@@H]1c1cccc(Cl)c1	Bcl-xL primary 37.7
COC(=O)C1=C(c2ccc(F)cc2OCc2ccccc2)C[C@@H]2CC[C@H]1N2C(=O)NCc1ccc(Br)cc1	none
c1ccc(CCNCc2ccccc2)cc1	none
CCOCCCn1c(N)c(C(=O)Nc2sc3c(c2C(=O)OC)CCCC3)c2nc3ccccc3nc21	cardiac RTF act 52.2
CN1CCC2(CC1)C(C#N)=C(N)NC(S)=C2C#N	Bcl-xL primary 42
Cc1ccc(-c2nc3ccccc3c(=O)n2-c2cccc(O)c2)cc1	Bcl-xL primary 31
COC(=O)Cn1cc(/C=C2\C(=O)NC(=O)N(c3ccc(OC)cc3)C2=O)c2ccccc21	none
CCN(CC)c1ccc(/C=C2\C(=O)NC(=S)N(c3ccc(OC)cc3OC)C2=O)o1	cardiac RTF act 76.1
C=CCN1C(=O)/C(=C/c2ccc(N3CCOCC3)o2)C(=O)NC1=S	cardiac RTF act 66
COc1ccc(CCNCC2CCCO2)cc1 (centres undefined)	none
CCOC(=O)c1c(NC(=O)c2c(N)n(CCCOC)c3nc4ccccc4nc23)sc2c1CCCC2	none
CCCCCn1cc(C(=O)C(=O)N2CCOCC2)c2ccccc21	none
CC(C)[C@H]1C(=O)N2CCC[C@H]2[C@]2(O)O[C@](NC(=O)[C@@H]3C=C4c5cccc6[nH]cc(c56)C[C@H]4N(C)C3)(C(C)C)C(=O)N12	Bcl-xL primary 153, GLD-1 RNA inh 129, eLon inh 64
CC(C)(C)C(=O)Cn1c(NCCCl)nc2ccccc21	none
Nc1cccc(N=Cc2c(O)n(Cc3ccc(F)cc3)c(=O)[nH]c2=O)c1	Bcl-xL primary 66
Cc1ccc2c(c1)C1CN(C)CCC1N2C(=O)Nc1cccc(Cl)c1 (centres undefined)	none
O=c1[nH]c(=O)n(C2CCCCC2)c(O)c1C=Nc1ccc(N2CCOCC2)cc1	none
O=C(c1ccc(F)c([N+](=O)[O-])c1)N1CC2CC(C1)c1cccc(=O)n1C2 (centres undefined)	none
CCN1/C(=C\C=C\C2=[N+](CC)c3ccccc3C2(C)C)C(C)(C)c2ccccc21	Bcl-xL primary active, cardiac RTF act 895, GLD-1 RNA inh active, eLon inh active
N#CCC(=O)NN1Cc2ccccc2C1=N	Bcl-xL primary 75.1
O=C(CN1C(=O)COc2ccccc21)N1CCC2(CC1)OCCO2	none
COc1ccc(CCNCc2cccc(C(F)(F)F)c2)cc1OC	none
O=c1[nH]c2ccccc2n1CCCN1CCC(n2c(=O)[nH]c3cc(Cl)ccc32)CC1	Bcl-xL primary 37
Cc1cc(C)cc(N2C(=O)/C(=C\c3ccc(N4CCN(C)CC4)o3)C(=O)NC2=S)c1	none (no result: cardiac RTF act, RTF Ca sens inh)
O=C1NC(=O)N(c2ccccc2)C(=O)/C1=C/c1ccc(Sc2ccccc2)o1	none
CCOC(=O)N(C)c1ccc(C(O)(C(=O)OCC)C(F)(F)F)cc1 (centres undefined)	none
O=P(Oc1ccccc1)(N1CCOCC1)N1CCOCC1	none (no result: Bcl-xL primary, GLD-1 RNA inh)
CCn1c(O)c(C=Nc2ccc(N3CCOCC3)c(Br)c2)c(=O)n(CC)c1=S	none
O=C1NC(=O)N(c2ccc3c(c2)OCO3)C(=O)/C1=C/c1ccc(N2CCCCC2)o1	cardiac RTF act 78
O=C(O)c1cccc2c1NC(C(=O)O)C1CC(Sc3ccccc3[N+](=O)[O-])C(Cl)C21 (centres undefined)	Bcl-xL primary 61.8, RTF Ca sens inh 55.5
Cc1ccc2c(c1)c(=O)c1c3n2CCN(CC#N)C3CC1 (centres undefined)	none
O=S(=O)(c1ccc(Cl)cc1)N1CC1c1ccccc1 (centres undefined)	none
NC(Cc1cc(O)c(O)cc1O)C(=O)O (centres undefined)	Bcl-xL primary 67 (no result: cardiac RTF act, RTF Ca sens inh, eLon inh)
CCCc1nnc(NC(=O)CCC(=O)N2CCC3(CC2)OCCO3)s1	Bcl-xL primary 54
COc1ccc(-n2c(O)c(/C=C/C=Nc3ccccc3)c(=O)[nH]c2=O)cc1	cardiac RTF act 202
CC(=O)c1ccc2c(c1)C1C(Cl)C(Sc3ccccc3[N+](=O)[O-])CC1C(C(=O)O)N2 (centres undefined)	eLon inh 22.5
Cc1ccc(/C=C2/Sc3ccc(C(=O)N4CCC5(CC4)OCCO5)cc3NC2=O)cc1	Bcl-xL primary 105.9, GLD-1 RNA inh 75.4
O=C(O)c1ccc(-n2c(O)c(/C=C3\C=Nc4ccccc43)c(=O)[nH]c2=O)cc1	none
Cc1cccc(N2C(=O)NC(=O)/C(=C\c3ccc(N4CCOCC4)cc3)C2=O)c1	none
